Test results from PubChem BioAssay (Tox21).
Unmarked numbers belong to inactive results. Results filed as inconclusive are left out. The source made the active and inactive calls. Unless noted, calls come from the whole dose curve; as a rule, active = well fitted cell-killing curve with a large enough effect in the repeat runs; inconclusive = weak or mixed curves, or effect the other way; inactive = no such curve, though single readings can be large or run the other way.

assay: qHTS assay to identify small molecule antagonists of the sonic hedgehog signaling (Shh) pathway - cell viability counter screen (AID 1259367); details: NIH/3T3 Gli1-Luc viability, CellTiter-Fluor, 24 h; series mostly up to 92.4 µM; viability change, negative = cytotoxic: at the top concentration; note: nearly all actives have a fitted effect of over 55% in size
Method in brief: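 Seed 3T3 Gli1-Luc cells at 2,000 per well; incubate 4 hr; add compound in DMSO, then conditioned medium; incubate at 37C with 5% CO2; add CellTiter-Fluor after 23 hr; read fluorescence 1 hr later.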
% is set by controls: 0 for no effect and ±100 for the full control effect; potency is the fitted concentration of half-maximal effect.

Compound | viability change, negative = cytotoxic | Potency
CCCCCO | 4.57% | –
O=[N+]([O-])c1ccccc1CCO | -2.38% | –
CC(O)C(C)O (stereo unspecified) | -0.103% | –
c1ccc(CN(Cc2ccccc2)Cc2ccccc2)cc1 | 3.59% | –
CC(CCl)OC(C)CCl (stereo unspecified) | -0.0469% | –
CCC(=O)O[C@]1(C(=O)COC)[C@@H](C)C[C@H]2[C@@H]3CCC4=CC(=O)C=C[C@]4(C)C3(F)[C@@H](O)C[C@@]21C (stereo partly specified) | -8.41% [at 42.5 µM] | –
Clc1ccccc1-c1nc(-c2ccncc2)no1 | 13.7% [at 42.5 µM] | –
C=CC(C)(O)CC/C=C(/C)CCC=C(C)C (stereo unspecified) | -6.67% | –
CCOc1ccccc1O | 4.72% | –
C[Si](C)(C)O[Si](C)(C)O[Si](C)(C)C | 0.571% | –
CC(=O)S[C@H](C(=O)N[C@H]1Cc2ccccc2[C@H]2CCC[C@@H](C(=O)O)N2C1=O)C(C)C | 2.18% | –
CC/C=C/CCO | 0.17% | –
COC(=O)C(C)(C)C | -2.61% | –
S=c1[nH][nH]c(=S)s1 | 3.83% | –
Cc1cc(C)n(CO)n1 | 4.61% | –
O=C(O)c1ccccc1-n1cc(C(=O)O)c(=O)c2cc(Nc3c(F)cc(F)cc3Cl)c(Cl)cc21 | 3.47% | –
CC(=O)OCC(=O)[C@@]1(O)CC[C@H]2[C@@H]3CCC4=CC(=O)C=C[C@]4(C)[C@@]3(F)[C@@H](O)C[C@@]21C | 1.71% [at 42.5 µM] | –
CCC(C)CCCC(C)(C)O (stereo unspecified) | -0.304% | –
CCCCCCCCCCCCCCCCN | 0.517% [at 42.5 µM] | –

Compound | viability change, negative = cytotoxic | Potency
COc1ccc(/C=C/S(=O)(=O)NC(=O)c2ccc(C)cc2Cl)cc1 | 0.0943% | –
N#Cc1ccc(CC(=O)c2cccc(C(F)(F)F)c2)cc1 | 5.75% | –
Cc1cccc(C)c1NC(=O)CN1CCCC1 | -1.17% [at 42.5 µM] | –
Cc1c(Nc2ncccc2C(=O)O)cccc1C(F)(F)F | 5.97% [at 42.5 µM] | –
O=C(O)c1cc(C(=O)O)cc([N+](=O)[O-])c1 | 3.16% | –
CCCCC(CC)COCCC#N (stereo unspecified) | 1.27% | –
O=C1c2ccccc2C(=O)C1c1ccc2ccccc2n1 | -1.71% [at 42.5 µM] | –
CCc1cnc(C(=O)O)c(C(=O)O)c1 | 4.67% | –
O=[N+]([O-])c1ccc(Cl)cc1Cl | -0.263% | –
CCCCCC1CCC(=O)O1 (stereo unspecified) | 2.55% | –
Nc1nc(Cl)nc2c1ncn2[C@H]1C[C@H](O)[C@@H](CO)O1 | -5.29% | –
O=Cc1ccc([N+](=O)[O-])cc1 | 1.89% | –
C=CC(O)CCCCC (stereo unspecified) | -0.518% | –
Nc1ccccc1Nc1ccccc1 | – | 54.6 µM (active)
FC1(F)C(F)(F)C(F)(F)C2(F)C(F)(C1(F)F)C(F)(F)C(F)(F)C1(F)C(F)(F)C(F)(F)C(F)(F)C(F)(F)C12F (stereo unspecified) | 4.19% | –
OCCOc1cccc(OCCO)c1 | -0.532% | –
O=C(O)COCC(=O)O | 3.4% | –
CCCCCCCCCC(C)C=O (stereo unspecified) | -2.33% | –
CC(C)CCCCCCCOC(=O)c1ccc(C(=O)OCCCCCCCC(C)C)c(C(=O)OCCCCCCCC(C)C)c1 | – | 42.6 µM (active)

assay: qHTS assay to identify small molecule agonists of the sonic hedgehog signaling (Shh) pathway (AID 1259368; calls by dose curve; note: nearly all actives have a fitted effect of over 15% in size;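 for activity change: NIH/3T3-derived 3T3Gli1-Luc cells carrying a stable Gli1-driven firefly luciferase reporter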); details: NIH/3T3 Gli1-Luc reporter, luciferase, 24 h; series mostly up to 92.4 µM; activity change: at the top concentration
Method in brief: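 Steps: seed 3T3 Gli1-Luc cells, incubate 4 hr at 37 C, pin-transfer compounds in DMSO alongside a positive control, incubate 24 hr, add luciferase detection reagent, wait 30 min at room temperature, read luminescence.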

Compound | activity change | Potency
CCCCCO | 0.54% | –
O=[N+]([O-])c1ccccc1CCO | 0.856% | –
CC(O)C(C)O (stereo unspecified) | -1.37% | –
c1ccc(CN(Cc2ccccc2)Cc2ccccc2)cc1 | 0.0804% | –
CC(CCl)OC(C)CCl (stereo unspecified) | -0.166% | –
CCC(=O)O[C@]1(C(=O)COC)[C@@H](C)C[C@H]2[C@@H]3CCC4=CC(=O)C=C[C@]4(C)C3(F)[C@@H](O)C[C@@]21C (stereo partly specified) | – | 13.3 µM (active)
C=CC(C)(O)CC/C=C(/C)CCC=C(C)C (stereo unspecified) | -0.421% | –
CCOc1ccccc1O | -0.0566% | –
C[Si](C)(C)O[Si](C)(C)O[Si](C)(C)C | -1.63% | –
CC(=O)S[C@H](C(=O)N[C@H]1Cc2ccccc2[C@H]2CCC[C@@H](C(=O)O)N2C1=O)C(C)C | -1.93% | –
CC/C=C/CCO | -3% | –
COC(=O)C(C)(C)C | -1.3% | –
S=c1[nH][nH]c(=S)s1 | 0.476% | –
Cc1cc(C)n(CO)n1 | 1.43% | –
O=C(O)c1ccccc1-n1cc(C(=O)O)c(=O)c2cc(Nc3c(F)cc(F)cc3Cl)c(Cl)cc21 | 0.104% | –
CC(=O)OCC(=O)[C@@]1(O)CC[C@H]2[C@@H]3CCC4=CC(=O)C=C[C@]4(C)[C@@]3(F)[C@@H](O)C[C@@]21C | -1.76% [at 42.5 µM, hits give high values] | –
CCC(C)CCCC(C)(C)O (stereo unspecified) | -0.811% | –
CCCCCCCCCCCCCCCCN | 0.352% [at 42.5 µM, hits give high values] | –
COc1ccc(/C=C/S(=O)(=O)NC(=O)c2ccc(C)cc2Cl)cc1 | -0.0019% | –

Compound | activity change | Potency
N#Cc1ccc(CC(=O)c2cccc(C(F)(F)F)c2)cc1 | 0.587% | –
Cc1cccc(C)c1NC(=O)CN1CCCC1 | -0.899% [at 42.5 µM, hits give high values] | –
Cc1c(Nc2ncccc2C(=O)O)cccc1C(F)(F)F | 0.423% [at 42.5 µM, hits give high values] | –
O=C(O)c1cc(C(=O)O)cc([N+](=O)[O-])c1 | -0.92% | –
CCCCC(CC)COCCC#N (stereo unspecified) | 0.253% | –
O=C1c2ccccc2C(=O)C1c1ccc2ccccc2n1 | – | 0.121 µM (active)
CCc1cnc(C(=O)O)c(C(=O)O)c1 | -0.488% | –
O=[N+]([O-])c1ccc(Cl)cc1Cl | -0.997% | –
CCCCCC1CCC(=O)O1 (stereo unspecified) | -4.16% | –
Nc1nc(Cl)nc2c1ncn2[C@H]1C[C@H](O)[C@@H](CO)O1 | 1.06% | –
O=Cc1ccc([N+](=O)[O-])cc1 | 9.91% | –
C=CC(O)CCCCC (stereo unspecified) | 0.391% | –
Nc1ccccc1Nc1ccccc1 | -8.52% | –
FC1(F)C(F)(F)C(F)(F)C2(F)C(F)(C1(F)F)C(F)(F)C(F)(F)C1(F)C(F)(F)C(F)(F)C(F)(F)C(F)(F)C12F (stereo unspecified) | 0.829% | –
C=C[Si]1(C)O[Si](C)(C=C)O[Si](C)(C=C)O[Si](C)(C=C)O1 (stereo unspecified) | -0.734% | –
OCCOc1cccc(OCCO)c1 | 0.122% | –
O=C(O)COCC(=O)O | 0.665% | –
CCCCCCCCCC(C)C=O (stereo unspecified) | 2.57% | –
CC(C)CCCCCCCOC(=O)c1ccc(C(=O)OCCCCCCCC(C)C)c(C(=O)OCCCCCCCC(C)C)c1 | -2.53% | –
